Laboratory results published in PubChem BioAssay (Tox21).
Records with an inconclusive call do not appear. Activity calls are given as the source filed them. Unless noted, calls follow the shape of the dose curve; as a rule, active = well fitted curve in the direction sought with a large enough effect in the repeat runs; inconclusive = weak or mixed curves; inactive = no such curve, though single readings can be large; an effect the other way counts as inactive or inconclusive.

What was measured:
[1] = qHTS assay for small molecule agonists of the p53 signaling pathway (AID 651631; calls by dose curve; also: nearly all actives have a fitted effect of over 15% in size)
Method in brief: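 Readout was fluorescence from the LiveBLAzer FRET substrate, applied for 2 h at room temperature after 16 h compound exposure at 37 °C. Cells were the p53RE-bla HCT-116 line, with beta-lactamase driven by p53 response elements.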

[2] = qHTS assay for small molecules that induce genotoxicity in human embryonic kidney cells expressing luciferase-tagged ATAD5 (AID 651632); also: nearly all actives have a fitted effect of over 15% in size
Method in brief: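 HEK293T cells carrying luciferase-tagged ATAD5 were given compound or DMSO vehicle and incubated 16 hr at 37C, 5% CO2. Luciferase activity was read after 30 min at room temperature with Amplite; a rise signals genotoxic stress.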

[3] = qHTS assay for small molecule agonists of the p53 signaling pathway - cell viability (AID 651633; calls by dose curve; also: series mostly up to about 83 µM; nearly all actives have a fitted effect of over 30% in size)
Method in brief: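 p53RE-bla cells were treated with compound for 16 hours at 37 C. Cytotoxicity was then measured as CellTiter-Glo luminescence after 30 min at room temperature.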

[4] = qHTS assay for small molecules that induce genotoxicity in human embryonic kidney cells expressing luciferase-tagged ATAD5 - cell viability (AID 651634; calls by dose curve; also: nearly all actives have a fitted effect of over 25% in size)
Method in brief: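 HEK293T cells carrying luciferase-tagged ATAD5, 2,000 cells/well, exposed to compound for 15.5 hr at 37C. Viability read as live-cell protease activity by CellTiter-Fluor fluorescence after 30 min at 37C.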

[5] = qHTS assay to test for compound auto fluorescence at 590 nm (red) in HepG2 cells (AID 720674)
Method in brief: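 Fluorescence at 590 nm emission following 540 nm excitation was recorded from HepG2 wells one hour after compound transfer, with DMSO-only wells as vehicle and Rose Bengal sodium equivalency as the scale.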

[6] = qHTS assay to test for compound auto fluorescence at 535 nm (green) in HepG2 cells (AID 720675)
[7] = qHTS assay to test for compound auto fluorescence at 460 nm (blue) in HEK293 cells (AID 720678)
Method in brief: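 Intrinsic compound fluorescence is recorded in live HEK293 cultures after overnight incubation at 37C, 5% CO2, using excitation 405 nm and emission 460 nm. Values are referenced to triamterene.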

[8] = qHTS assay to test for compound auto fluorescence at 590 nm (red) in HEK293 cells (AID 720679)
Method in brief: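 Red autofluorescence, HEK293 cells: 2,000 cells/well; attach 4-5 hr 37C; add 23 nL cpd or DMSO; incubate o/n 37C 5% CO2; read Ex540/Em590; Rose Bengal sodium reference.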

[9] = qHTS assay to test for compound auto fluorescence at 535 nm (green) in HEK293 cell free culture (AID 720682)
Method in brief: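 Compounds were pin-transferred into cell-free DMEM with 10% FBS, and green fluorescence was read at excitation 485 nm and emission 535 nm. Intensities were expressed as fluorescein-equivalent values.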

[10] = qHTS assay to test for compound auto fluorescence at 590 nm (red) in HepG2 cell free culture (AID 720684)
Method in brief: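 Compounds are added to culture medium (MEM, 10% FBS) lacking cells, then fluorescence is read at excitation 540 nm, emission 590 nm, with Rose Bengal sodium as the equivalency standard.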

[11] = qHTS assay to test for compound auto fluorescence at 460 nm (blue) in HepG2 cell free culture (AID 720685)
Method in brief: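 Compound (23 nL) or DMSO pinned into cell-free MEM with 10% FBS; blue fluorescence read at 405/460 nm excitation/emission, expressed as auto-fluorescence equivalency to triamterene.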

[12] = qHTS assay to test for compound auto fluorescence at 535 nm (green) in HepG2 cell free culture (AID 720686)
[13] = qHTS assay to test for compound auto fluorescence at 460 nm (blue) in HepG2 cells (AID 720687)
Method in brief: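 HepG2 cells in MEM with 10% FBS, attached overnight at 37 C, were exposed to compound or DMSO for 1 hr at 37 C, 5% CO2. Blue fluorescence was read at 405/460 nm, with triamterene as reference fluorophore.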

[14] = target: Glucocorticoid receptor (Homo sapiens) (UniProt P04150); assay: qHTS assay to identify small molecule agonists of the glucocorticoid receptor (GR) signaling pathway (AID 720691; active = well fitted activation curve with a large enough effect in the signal ratio in the repeat runs, not every such curve was filed as active; the % refers to the signal ratio; also: potency is read from the fitted curve at half-maximal effect)
Method in brief: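 GR-bla HeLa cells carrying a GRE-driven beta-lactamase reporter, exposed to compounds for 18 h at 37 C. Reporter activation read as fluorescence after 2 h with LiveBLAzer B/G FRET substrate at room temperature.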

[15] = qHTS assay for small molecule disruptors of the mitochondrial membrane potential - cell viability (AID 720634; calls by dose curve;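 also: human HepG2 liver cancer cells; series mostly up to about 83 µM; nearly all actives have a fitted effect of over 20% in size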)
Method in brief: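 HepG2 cells, 2,000 per well, attached overnight, then treated 1 hr at 37 C, 5% CO2. Viability read as ATP by CellTiter-Glo luminescence after 30 min at room temperature. Read in the same wells as the m-MPI membrane-potential dye assay.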

[16] = qHTS assay to test for compound auto fluorescence at 535 nm (green) in HEK293 cells (AID 720680)
[17] = qHTS assay to test for compound auto fluorescence at 460 nm (blue) in HEK293 cell free culture (AID 720681)
Method in brief: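 Compounds were added to cell-free DMEM with 10% FBS and fluorescence read directly. The blue channel used 405 nm excitation and 460 nm emission, with triamterene as the reference fluorophore.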

[18] = qHTS assay to test for compound auto fluorescence at 590 nm (red) in HEK293 cell free culture (AID 720683)
Method in brief: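 Cell-free wells of DMEM with 10% FBS received compound, and intrinsic fluorescence was read at excitation/emission 540/590 nm. Values expressed as equivalence to Rose Bengal sodium.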

[19] = qHTS assay for small molecule disruptors of the mitochondrial membrane potential (AID 720635)
Method in brief: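 HepG2 cells exposed to compound 1 hr at 37C, then Mito-MPS dye 30 min. Ratio read of aggregate (540/590 nm) versus monomer (490/535 nm) fluorescence.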

[20] = target: Glucocorticoid receptor (Homo sapiens) (UniProt P04150); assay: qHTS assay to identify small molecule antagonists of the glucocorticoid receptor (GR) signaling pathway (AID 720692; active = well fitted inhibition curve with a large enough effect in the signal ratio in the repeat runs, not every such curve was filed as active; the % refers to the signal ratio)
Method in brief: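 GR-bla HeLa cells carrying a GRE-driven beta-lactamase reporter received compound after 4 h plating, then dexamethasone (5 nM final). After 18 h at 37C, the FRET substrate was loaded for 2 h at room temperature and fluorescence read.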

Measured: Potency

Chain of Glucocorticoid receptor (Homo sapiens) (P04150 whole entry, looked up): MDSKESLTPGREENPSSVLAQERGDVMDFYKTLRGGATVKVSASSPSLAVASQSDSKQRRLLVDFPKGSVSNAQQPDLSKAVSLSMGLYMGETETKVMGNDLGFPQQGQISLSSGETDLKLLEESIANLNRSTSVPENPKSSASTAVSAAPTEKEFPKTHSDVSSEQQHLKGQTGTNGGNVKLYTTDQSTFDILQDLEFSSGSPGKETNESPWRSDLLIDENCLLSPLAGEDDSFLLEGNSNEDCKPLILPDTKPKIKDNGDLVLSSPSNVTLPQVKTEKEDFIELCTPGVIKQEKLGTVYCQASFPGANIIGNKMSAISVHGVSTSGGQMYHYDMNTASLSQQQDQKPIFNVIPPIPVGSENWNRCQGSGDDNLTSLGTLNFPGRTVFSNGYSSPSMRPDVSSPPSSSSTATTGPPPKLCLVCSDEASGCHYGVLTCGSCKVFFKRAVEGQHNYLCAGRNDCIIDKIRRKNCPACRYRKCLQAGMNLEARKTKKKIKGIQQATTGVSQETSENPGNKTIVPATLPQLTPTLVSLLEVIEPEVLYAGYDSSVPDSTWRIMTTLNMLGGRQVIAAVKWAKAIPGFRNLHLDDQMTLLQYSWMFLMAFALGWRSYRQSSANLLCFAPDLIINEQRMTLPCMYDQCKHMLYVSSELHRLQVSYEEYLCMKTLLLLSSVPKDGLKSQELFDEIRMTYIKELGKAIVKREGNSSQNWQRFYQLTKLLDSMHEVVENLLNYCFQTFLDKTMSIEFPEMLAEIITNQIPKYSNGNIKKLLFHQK

CN1CCN(c2cc3c(cc2F)c(=O)c(C(=O)O)cn3-c2ccc(F)cc2)CC1
inactive: [1] | [2] | [3] | [4] | [5] | [6] | [7] | [8] | [9] | [10] | [11] | [12] | [13] | [14]

C/C=C(\C)C#N
inactive: [1] | [2] | [3] | [4] | [15] | [5] | [6] | [7] | [8] | [16] | [9] | [10] | [11] | [12] | [13]

CCN(CC)CCOCCOC(=O)C1(c2ccccc2)CCCC1
inactive: [1] | [2] | [3] | [4] | [15] | [6] | [7] | [16] | [17] | [9] | [18] | [10] | [11] | [13] | [14]

CCc1nccnc1CC
inactive: [1] | [2] | [3] | [4] | [15] | [6] | [7] | [8] | [16] | [17] | [9] | [18] | [10] | [11] | [12] | [13]

Nc1nc2c(ncn2COC(CO)CO)c(=O)[nH]1
inactive: [1] | [2] | [3] | [4] | [5] | [6] | [7] | [16] | [17] | [9] | [18] | [10] | [11] | [13] | [14]

N=C(N)c1ccccc1
inactive: [1] | [2] | [3] | [4] | [15] | [5] | [6] | [7] | [17] | [9] | [18] | [10] | [11] | [12]

CN(C)CCCSc1ccccc1NC(=O)/C=C/c1ccccc1
inactive: [1] | [2] | [3] | [15] | [19] | [5] | [6] | [7] | [8] | [16] | [17] | [9] | [18] | [10] | [11] | [12] | [13] | [14] | [20]

Nc1cc(=O)[nH]c(N)n1
inactive: [1] | [2] | [3] | [15] | [19] | [5] | [6] | [7] | [8] | [16] | [17] | [9] | [18] | [11] | [12] | [13]

O=S(O)CO
inactive: [1] | [2] | [3] | [15] | [19] | [5] | [6] | [7] | [8] | [16] | [17] | [9] | [11] | [12] | [13]

CS(=O)(=O)O
inactive: [1] | [2] | [3] | [4] | [15] | [5] | [6] | [7] | [16] | [9] | [18] | [10] | [11] | [14] | [20]

NC(=O)c1ccc(N)cc1
inactive: [1] | [2] | [3] | [4] | [15] | [5] | [6] | [7] | [8] | [17] | [9] | [18] | [11] | [13] | [14] | [20]

CN(C)CCCNCCCN(C)C
inactive: [1] | [2] | [3] | [4] | [5] | [6] | [7] | [8] | [17] | [18] | [10] | [11] | [12] | [13] | [14] | [20]

O=C1OC(=O)C2CCCCC12 (configuration not stated)
inactive: [1] | [2] | [3] | [15] | [19] | [5] | [6] | [7] | [8] | [16] | [17] | [9] | [18] | [10] | [11] | [12] | [13] | [14] | [20]

CCCCCCCCCCCCN(CCCCCCCCCCCC)CCCCCCCCCCCC
inactive: [1] | [2] | [3] | [4] | [15] | [5] | [6] | [7] | [16] | [17] | [18] | [11] | [13]

CN1CCCC1
inactive: [1] | [2] | [3] | [4] | [15] | [6] | [7] | [8] | [17] | [9] | [18] | [10] | [11] | [13]

CCCCC/C=C\CCC=O
inactive: [1] | [2] | [3] | [4] | [15] | [5] | [6] | [7] | [8] | [9] | [18] | [11] | [12] | [13] | [14] | [20]

NS(=O)(=O)c1cc(C(=O)O)cc(N2CCCC2)c1Oc1ccccc1
active: [14] 9.1 µM
inactive: [1] | [2] | [3] | [4] | [15] | [6] | [7] | [8] | [16] | [17] | [9] | [18] | [10] | [11] | [12] | [13] | [20]

COC(=O)c1ccc(C)cc1C1=NC(C)(C(C)C)C(=O)N1 (configuration not stated)
inactive: [1] | [2] | [3] | [4] | [15] | [5] | [6] | [7] | [8] | [17] | [10] | [11] | [12] | [13] | [14] | [20]
